According to the supplement of paper PMC12494721:
Structures can show the parent of a compound that is named as a salt.

Columns and labels:
Conditions in all cases: incubation time: 27 h, anaerobic, 37 °C;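 for the amine columns active = adjusted P below 0.05 in both replicates with a change the same way and a mean fold change under 0.8 or over 1.25; inactive = the rest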
[1] = test system: Clostridium sporogenes DSM 1664; experiment: growth (OD595) fold change vs plate DMSO controls (fold change (ratio)); higher = more growth
Outline: (§1)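 Shaken 96-well cultures in mGAM, grown anaerobically for 27 h at 37 °C, were read at 595 nm. OD came from blank-subtracted readings, corrected for background with 20 µM compound solutions in water and scaled by a calibration factor of 5. Growth is the fold change versus the plate's median DMSO control. Values average 2 biological replicates, and any fold change above 1.5 is NA.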

Escherichia coli IAI1 [2] = experiment: as above
Outline: as §1

[3] = test system: Klebsiella aerogenes DSM 30053; experiment: as above
Outline: as §1

[4] = test system: Ruminococcus gnavus DSM 108212; experiment: as above
Outline: as §1

[5] = test system: Klebsiella aerogenes DSM 30053; experiment: fold change of Histamine concentration vs plate DMSO controls (fold change (ratio)); higher = more amine produced, active = hit call of the paper (significant change in both replicates, either direction)
Outline: (§2)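 Amines were quantified by LC–triple-quadrupole MS in dynamic MRM mode against external calibration curves, with drift correction within each batch. The samples were whole anaerobic mGAM cultures of four gut bacterial strains, grown for 27 h at 37 °C in 80 µL wells and extracted with cold acetonitrile/methanol with 0.1% formic acid, then centrifuged. Values are reported as fold change over DMSO controls on the same plate. The mean of 2 biological replicates is given.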

[6] = test system: Clostridium sporogenes DSM 1664; experiment: fold change of Tryptamine concentration vs plate DMSO controls (fold change (ratio)); higher = more amine produced, active = hit call of the paper (significant change in both replicates, either direction)
Outline: as §2

[7] = test system: Ruminococcus gnavus DSM 108212; experiment: as above
Outline: as §2

Escherichia coli IAI1 [8] = experiment: fold change of Putrescine concentration vs plate DMSO controls (fold change (ratio)); higher = more amine produced, active = hit call of the paper (significant change in both replicates, either direction)
Outline: as §2

[9] = test system: Klebsiella aerogenes DSM 30053; experiment: as above
Outline: as §2

Escherichia coli IAI1 [10] = experiment: fold change of Cadaverine concentration vs plate DMSO controls (fold change (ratio)); higher = more amine produced, active = hit call of the paper (significant change in both replicates, either direction)
Outline: as §2

[11] = test system: Klebsiella aerogenes DSM 30053; experiment: as above
Outline: as §2

[12] = test system: Ruminococcus gnavus DSM 108212; experiment: fold change of 2-Phenylethylamine concentration vs plate DMSO controls (fold change (ratio)); higher = more amine produced, active = hit call of the paper (significant change in both replicates, either direction)
Outline: as §2

| Structure (SMILES) | growth [1] | growth (Escherichia coli IAI1 [2]) | growth [3] | growth [4] | fold change of Histamine concentration [5] | fold change of Tryptamine concentration [6] | fold change of Tryptamine concentration [7] | fold change of Putrescine concentration (Escherichia coli IAI1 [8]) | fold change of Putrescine concentration [9] | fold change of Cadaverine concentration (Escherichia coli IAI1 [10]) | fold change of Cadaverine concentration [11] | fold change of 2-Phenylethylamine concentration [12] |
| --- | --- | --- | --- | --- | --- | --- | --- | --- | --- | --- | --- | --- |
| COc1ccc(CN2CCN(C(c3ccc(F)cc3)c3ccc(F)cc3)CC2)c(OC)c1OC [Lomerizine dihydrochloride] (20 µM) | 1.02 | 1.08 | 1.04 | 0.769 | 0.983 (inactive) | 1.08 (inactive) | 0.781 (inactive) | 1.09 (inactive) | 1.01 (inactive) | 0.984 (inactive) | 1.01 (inactive) | 0.87 (inactive) |
| CC1=C(/C=C/C(C)=C/C=C/C(C)=C\C(=O)O)C(C)(C)CCC1 [Isotretinoin] (20 µM) | 0.96 | 0.987 | 1.02 | 1.02 | 0.996 (inactive) | 0.977 (inactive) | 1.04 (inactive) | 1.01 (inactive) | 1.02 (inactive) | 0.97 (inactive) | 0.991 (inactive) | 1.05 (inactive) |
| C[C@@H](O)[C@H]1C(=O)N2C(C(=O)O)=C(S[C@@H]3CN[C@H](CNS(N)(=O)=O)C3)[C@H](C)[C@H]12 [Doripenem monohydrate] (20 µM) | 0 | 0.00243 | 0.281 | 0.0314 | 0.193 (active) | 0.0168 (active) | 0.0858 (active) | 0.954 (inactive) | 0.467 (active) | 2.1 (active) | 1.08 (inactive) | 0.0567 (active) |
| CCC(C)(C)c1ccc(CC(C)CN2C[C@@H](C)O[C@@H](C)C2)cc1 (stereo partly specified) [Amorolfine hydrochloride] (20 µM) | 1.07 | 0.995 | 1.01 | 0.849 | 1.01 (inactive) | 0.989 (inactive) | 0.868 (inactive) | 1.03 (inactive) | 1 (inactive) | 1.02 (inactive) | 0.997 (inactive) | 0.88 (inactive) |
| O=C(NC(Cc1cc(=O)[nH]c2ccccc12)C(=O)O)c1ccc(Cl)cc1 (stereo unspecified) [Rebamipide] (20 µM) | 0.925 | 1.01 | 0.964 | 0.957 | 0.934 (inactive) | 1.06 (inactive) | 1.28 (active) | 1.07 (inactive) | 0.965 (inactive) | 0.957 (inactive) | 1 (inactive) | 1.52 (active) |
| C[C@@H]1CCC[C@H](C)N1NC(=O)c1ccc(Cl)c(S(N)(=O)=O)c1 [Clopamide] (20 µM) | 1.09 | 0.983 | 0.983 | 1.04 | 1.07 (inactive) | 1.07 (inactive) | 1.02 (inactive) | 0.989 (inactive) | 1.03 (inactive) | 1 (inactive) | 1.01 (inactive) | 1.03 (inactive) |
| Cc1cc2nc3ccc(=[N+](C)C)cc-3sc2cc1N [Tolonium chloride] (20 µM) | 0.823 | 0.559 | 0.55 | 0.0958 | 0.959 (inactive) | 1 (inactive) | 0.972 (inactive) | 0.979 (inactive) | 1 (inactive) | 1.05 (inactive) | 0.984 (inactive) | 0.959 (inactive) |
| COC(=O)C1=C(C)NC(C)=C(C(=O)OC2CCCN(Cc3ccccc3)C2)C1c1cccc([N+](=O)[O-])c1 (stereo unspecified) [Benidipine hydrochloride] (20 µM) | 1.1 | 1.23 | 1.02 | 0.864 | 0.929 (inactive) | 0.912 (inactive) | 0.983 (inactive) | 1.24 (inactive) | 1.02 (inactive) | 0.989 (inactive) | 1.02 (inactive) | 0.986 (inactive) |
| N=C(N)Nc1ccc(C(=O)Oc2ccc3cc(C(=N)N)ccc3c2)cc1 [Nafamostat Mesylate] (20 µM) | 1.04 | 0.933 | 0.99 | 0.967 | 0.92 (inactive) | 0.959 (inactive) | 0.91 (inactive) | 1.04 (inactive) | 1.06 (inactive) | 1.04 (inactive) | 1.01 (inactive) | 0.948 (inactive) |
| O=C1NCC2(CCN(CCc3ccccc3)CC2)O1 [Fenspiride hydrochloride] (20 µM) | 1.08 | 0.982 | 1.05 | 1.03 | 0.89 (inactive) | 1.02 (inactive) | 1.03 (inactive) | 0.98 (inactive) | 0.973 (inactive) | 0.994 (inactive) | 1.02 (inactive) | 0.988 (inactive) |
| CC(C)NCC(O)c1ccc(O)c(O)c1 (single isomer, unassigned; (-)) [(-) Isoproterenol hydrochloride] (20 µM) | 1.02 | 0.976 | 1.15 | 0.899 | 0.874 (inactive) | 1.03 (inactive) | 0.857 (inactive) | 1 (inactive) | 0.996 (inactive) | 0.982 (inactive) | 1.02 (inactive) | 0.814 (inactive) |
| NCCc1ccc(O)c(O)c1 [Dopamine hydrochloride] (20 µM) | 0.979 | 1.06 | 1.03 | 0.996 | 1.06 (inactive) | 0.994 (inactive) | 1.03 (inactive) | 0.967 (inactive) | 0.996 (inactive) | 0.959 (inactive) | 0.987 (inactive) | 1.05 (inactive) |
| CCN(CCCc1ccccc1)CCCc1ccccc1 [Alverine citrate salt] (20 µM) | 0.998 | 1.01 | 1.11 | 0.708 | 0.972 (inactive) | 1.03 (inactive) | 0.74 (active) | 0.895 (inactive) | 1.02 (inactive) | 1.29 (active) | 1.02 (inactive) | 0.782 (inactive) |
